12-hLO inh: 12-hLO (ALOX12) enzyme inhibition; P18054; purified 12-hLO, xylenol orange hydroperoxide absorbance; Potency, µM (doses to about 57.1 µM), hits mostly inhibitors; actives 0.12% (n = 150,000); further: nearly all actives have a fitted effect of over 55% in size
Target sequence (P18054 whole entry, looked up): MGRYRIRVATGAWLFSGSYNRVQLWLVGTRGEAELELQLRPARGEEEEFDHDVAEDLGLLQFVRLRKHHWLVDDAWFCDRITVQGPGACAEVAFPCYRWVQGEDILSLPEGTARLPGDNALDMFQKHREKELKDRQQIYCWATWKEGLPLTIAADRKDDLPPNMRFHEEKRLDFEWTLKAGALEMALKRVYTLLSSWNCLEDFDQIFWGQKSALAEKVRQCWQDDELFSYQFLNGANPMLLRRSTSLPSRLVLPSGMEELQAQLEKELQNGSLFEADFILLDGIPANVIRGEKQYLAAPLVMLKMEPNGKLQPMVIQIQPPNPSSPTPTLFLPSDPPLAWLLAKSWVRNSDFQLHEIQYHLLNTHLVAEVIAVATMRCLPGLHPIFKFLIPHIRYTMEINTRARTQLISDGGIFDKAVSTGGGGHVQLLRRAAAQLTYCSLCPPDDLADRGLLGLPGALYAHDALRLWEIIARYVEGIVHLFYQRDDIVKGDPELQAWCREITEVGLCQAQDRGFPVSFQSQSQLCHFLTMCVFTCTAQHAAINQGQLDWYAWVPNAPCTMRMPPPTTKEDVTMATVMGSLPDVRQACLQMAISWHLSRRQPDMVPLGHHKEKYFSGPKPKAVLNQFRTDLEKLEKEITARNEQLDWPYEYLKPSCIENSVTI
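150 nM 12hLO, 25 mM Hepes pH 7.0 + 0.01% Triton X-100; cpd preinc 15 min RT; 40 uM arachidonic acid, 30 min RT; Fe-XO 30 min; A573/A405 ratio as read-out.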
PNC inhibitor: blocks assembly of the perinucleolar compartment; PC3M PTB-GFP, PNC prevalence imaging, 16 h; hits give low values; activity change (PNC), negative = inhibition, % at 10 µM; AID 2417; actives 3.1% (n = 140,000);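 active means readout at or below -70, meaning at least 70% loss of cells showing the perinucleolar compartment, a nuclear body marking cancer cells; inconclusive means readout between -30 and a set limit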
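Read-out is percentage of cells bearing a perinucleolar compartment, from automated 20x imaging of fixed, Hoechst-stained PC3M PTB-GFP cells. Cells were seeded 4 h, then exposed 16 h to compound (23 nl of library stock) in duplicate plates.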
IMPase inh: IMPase inhibition in cells; inhibition (IP1 accumulation), % at 46.1 µM; P97697; AID 901; CHO-M1 cells, IP1 accumulation, HTRF TR-FRET ratio; 120,000 tested, under 10 active; active means well fitted curve in the direction sought with a large enough effect in the signal ratio, not every such curve was filed as active; inconclusive means small, poorly fitted or top-dose-only effect, or a change in a side signal; inactive means no such curve, though single readings can be large or run the other way; the % refers to the signal ratio;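 further: cells stimulated with carbachol in lithium chloride buffer; higher means more IMPase inhibition seen as more IP1 and lower FRET ratio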
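CHO-M1, 2000 cells/well, cultured 16–30 h; cpd up to 46 uM; carbachol (50 uM solution, stimulation buffer w/ 50 mM LiCl, pH 7.4), 30 min 37C; IP-One TR-FRET, 10 min RT; Ex 320/Em 665, 620; Hill-fit AC50.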
IMPase Li inh: cell-permeable IMPase inhibitors with lithium potentiation | Potency, µM (top dose mostly 59.4 µM), most hits filed as inhibitors | actives 0.35% (n = 210,000) | CHO-M1 cells, IP1 TR-FRET (IP-One), carbachol + lithium;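 further: IP1 builds up when IMPase is blocked and the TR-FRET signal falls; nearly all actives have a fitted effect of over 50% in size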
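CHO cells stably expressing M1 receptor (2000/well, cultured 16–30 h) treated 30 min at 37C with compound plus low lithium. Cytosolic IP1 by TR-FRET (665/620 ratio and 620 channel) after 10 min lysis; AC50 by Hill fit.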
A number is an active result; 0 = inactive; ? = inconclusive; - = no result given; ! = a repeat was not active; [ ] = remark or other dose. The sample as a whole holds a higher share of hits than the screen did. Unless noted, the call rests on the fitted dose curve; in most records, active means well fitted curve in the direction sought with a large enough effect; inconclusive means small, poorly fitted or top-dose-only effect, or another doubt; inactive means no such curve, though single readings can be large; an effect the other way counts as inactive or inconclusive.

SMILES	12-hLO inh	PNC inhibitor	IMPase inh	IMPase Li inh
CCC(C)/C(C)=N/NC(=O)c1ccc(COc2ccc(Cl)c(C)c2)cc1 (stereo unspecified)	0	-134	-	0
NC(=O)c1ccc(-c2nc(-c3ccc4c(c3)OCO4)c(-c3ccccn3)[nH]2)cc1	0	-	0	2.51µM!
COc1ccc(OC)c(NC(=O)c2cc(-c3ccc(C)cc3O)n[nH]2)c1	0	0	0	0
CCCCN1C(=O)C2(NNc3ccccc3O2)c2ccccc21 (stereo unspecified)	?	?	0	0
CNc1cc([N+](=O)[O-])ccc1N/C=C/C(=O)c1ccc2c(c1)OCO2	0	-118	-	0
O=C1CCC(C(=O)NCc2cccnc2)N1 (stereo unspecified)	0	-100.0	0	0
O=C(N/N=C/c1ccccc1O)c1cc(-c2ccccc2)n[nH]1	0	-	-	-
Nc1c(N2CCCC2)c2ccccc2oc1=O	-	-	-	0
C/C(=N/NC(=O)c1ccoc1C)c1ccc(NC(=O)c2ccncc2)cc1	0	0	-	0
O=C(c1cn(-c2ccccc2)nc1-c1cccs1)N1CCOCC1	0	0	0	0
CC(C)(C)OC(=O)N1CCC(c2cc(=O)n3[nH]c(-c4ccc(Cl)cc4)cc3n2)CC1	0	-83.8	0	0
FC(F)(F)c1nc(=S)c2ccccc2[nH]1	-	-	-	3.2µM
COC(=O)c1ccc(NC(=O)c2ccccc2NS(C)(=O)=O)cc1	0	-104	0	0
CO[C@@]1(NC(=O)Cc2cccs2)C(=O)N2C(C(=O)O)=C(COC(N)=O)CSC21 (stereo partly specified)	0	-	-	0
Cc1ccc2nc(Nc3ccc(Br)cc3)nc(-c3ccccc3)c2c1	-	-	0	-
Cc1nc2ccc(NC(=O)c3cc([N+](=O)[O-])cc([N+](=O)[O-])c3Cl)cc2s1	0	0	0	0
COc1cccc(/C=N/NC(=O)c2cc3c(OC)cccc3[nH]2)c1OC	0	?	0	0
Cc1ccc(-n2nnnc2SCC(=O)N2c3ccccc3NC(=O)C2(C)C)cc1	0	-100	0	0
CCC(=O)NC(=S)Nc1ccc(NC(=S)NC(=O)c2ccccc2)cc1	-	-	-	0
Cc1nc2cc(NS(=O)(=O)c3ccc(Br)cc3)ccc2n1C	-	-	-	0
CCOC(=O)c1sc2ncn(/N=C/c3ccccn3)c(=O)c2c1C	0	0	?	0
C#CCOCCCC(=O)O	0[11.4 µM]	-	-	0
c1ccc(-c2cnc(-c3cccnc3)o2)cc1	0	-83.7	0	0
CCOc1cc(/C=N/NC(N)=O)cc(Br)c1OCc1ccccc1F	0	-92	-	0
CC1Cc2ccccc2N1C(=O)COC(=O)c1c2c(nc3ccccc13)CCCCC2 (stereo unspecified)	0	?	-	0
SMILES	12-hLO inh	PNC inhibitor	IMPase inh	IMPase Li inh
COc1ccc(NC(=O)/C=C/c2ccccc2)c([N+](=O)[O-])c1	0	-82.3	-	0
O=C(O)CSc1nc2c(c(C(F)(F)F)n1)CCc1ccccc1-2	-	-	-	0
CS[C@@H](CC(=O)O)C(=O)O	0[11.4 µM]	-	-	0
C=CCn1cc(-c2cccc(Cl)c2)cc(C#N)c1=O	0	0	0	0
C=C(C)Cn1c(SCC(=O)N/N=C/c2c(O)ccc3ccccc23)nc2ccccc2c1=O	0	-121.5	-	0
CCOC(=O)C(C(C)=O)=C1SC2CS(=O)(=O)CC2S1 (stereo unspecified)	0	-126.9	0	0
CCOC(=O)Cc1cc(=O)n2[nH]c(-c3ccc(Cl)cc3)cc2n1	0	?	0	0
COC(=O)[C@@H](c1ccccc1Cl)N1CCc2sccc2C1	-	-	-	0
O=[N+]([O-])c1cnc(N2CCCCC2)c([N+](=O)[O-])c1	0	?	-	0
CSc1nc(N(C)NC(=O)c2ccc(Cl)cc2)c2ccccc2n1	0	-97	0	0
C1=CC2CC1CC2CN1CCN(c2ccccc2)CC1 (stereo unspecified)	0	-81	0	0
O=C(Nc1ccccn1)c1cc(-n2cnnc2)ccc1Cl	0	0	0	0
O=S(=O)(NCCc1ccc2c(c1)OCCO2)c1cccs1	0	-81	0	0
COc1ccccc1OCCC(=O)OCC(=O)Nc1ccc(Br)cc1	0	0	0	0
Cc1ccc(C(=O)NC2(C(F)(F)F)NC(=O)N(c3ccc(Cl)cc3)C2=O)cc1 (stereo unspecified)	0	0	-	0
O=C1CC(c2ccco2)CC(O)=C1C=NCCN1CCN(C2CC(=O)N(c3ccccc3)C2=O)CC1 (stereo unspecified)	0	-100.0	0	0
Cc1cccn2c(=O)c(C=Nc3ccccc3)c(NCCO)nc12	0	0	0	0
O=C(NC(=S)Nc1ccc(Oc2ccc(Cl)cc2)cc1)c1ccccc1	13µM	0	0	0
Cc1ccc(C2(C)NC(=O)N(CC(=O)NCc3cccs3)C2=O)cc1 (stereo unspecified)	0	-108.4	-	0
COc1ccc(/C=C2\SC(=NCc3ccccc3)NC2=O)cc1	0	0	0	0
CC(/C=N/NC(=O)c1ccncc1)=C\c1ccc(C(C)C)cc1	0	?	0	-
O=C(CSCc1ccc(Cl)cc1)NCc1ccccn1	0	0	-	0
CCOc1ccc(N2C(=O)CC(N3CCN(C(=O)CN4CCCC4)CC3)C2=O)cc1 (stereo unspecified)	0	-113.7	0	0
COc1ccccc1OCCC(=O)OCC(=O)NC(C)c1ccccc1 (stereo unspecified)	0	-83.5	0	0
Cc1ccc(-n2nnnc2-c2cccc(C)c2)cc1	-	-	-	0
SMILES	12-hLO inh	PNC inhibitor	IMPase inh	IMPase Li inh
CCCC/C=C/C(NC(=O)CCc1ccccc1)c1ccccc1 (stereo unspecified)	0	-119	-	0
O=C(NC(=S)NCC1COc2ccccc2O1)c1ccccc1 (stereo unspecified)	12.6µM	?	0	0
COc1ccc(/C=N/NC(=S)Nc2ccccc2[N+](=O)[O-])cc1O	0	-117.0	-	0
Cc1ccc(-c2nc3ccccc3s2)cc1NC(=O)c1ccc2c(c1)OCO2	0	0	0	11.2µM
COC(=O)C1CCN(S(=O)(=O)c2ccc(NC(C)=O)cc2)CC1	0	0	0	0
O=C(CSc1nc2c(c(C(F)(F)F)n1)CCc1ccccc1-2)NCc1ccccc1	0	0	0	10µM
C=CCc1cccc(/C=N/NC(=O)CNc2cccc3ccccc23)c1O	0	-84.1	-	0
Cc1nc2ccccc2n1S(=O)(=O)c1ccc(Br)cc1	0	-109	-	0
O=C(c1cccc(C(=O)N2CCN(c3ccccc3F)CC2)c1)N1CCN(c2ccccc2F)CC1	0	0	0	0
CCN(CCCNC(=O)CCNC(=O)Cn1ccc2ccccc2c1=O)c1ccccc1	0	-94	0	0
Cc1nc(=S)c2ccccc2[nH]1	0	0	0	0
CCOC(=O)c1cc(-c2ccc(C#N)cc2)nc2c1c(C)nn2CCC#N	0	-111.3	0	?
S=C1N[C@H](c2ccccc2)N[C@H](c2ccccc2)S1	0[11.4 µM]	-	-	0
CC(=O)Nc1ccc2nc(-c3cccnc3)[nH]c2c1	0	-100.0	0	0
O=C(O)c1oc(C(=O)O)c(C(=O)O)c1C(=O)O	0[11.4 µM]	-	-	0
CCn1nc(C)c(NS(=O)(=O)c2ccccc2)c1C	0	-105	0	0
Cc1ccc(S(=O)(=O)O[C@@H]2[C@H]([C@@H]3COC(C)(C)O3)O[C@H]3OC(C)(C)O[C@@H]32)cc1	0[11.4 µM]	-	-	0
COCc1[nH][nH]c(=O)c1C=NCC(=O)OC	-	-	-	0
